Records with an inconclusive call do not appear. A call without a number means that no potency is given here. Unmarked numbers belong to inactive results. Calls of active or inactive are those of the source. Unless noted, calls come from the whole dose curve; as a rule, active = well fitted curve in the direction sought with a large enough effect in the repeat runs; inconclusive = weak or mixed curves; inactive = no such curve, though single readings can be large; an effect the other way counts as inactive or inconclusive.
Key:
[1] = molecular target: Retinoic acid receptor RXR-alpha (Homo sapiens) (UniProt P19793); assay: qHTS assay to identify small molecule agonists of the RXR signaling pathway (AID 1159527; calls by dose curve; note: nearly all actives have a fitted effect of over 35% in size)
Retinoic acid receptor RXR-alpha (Homo sapiens), sequence (P19793 whole entry, looked up): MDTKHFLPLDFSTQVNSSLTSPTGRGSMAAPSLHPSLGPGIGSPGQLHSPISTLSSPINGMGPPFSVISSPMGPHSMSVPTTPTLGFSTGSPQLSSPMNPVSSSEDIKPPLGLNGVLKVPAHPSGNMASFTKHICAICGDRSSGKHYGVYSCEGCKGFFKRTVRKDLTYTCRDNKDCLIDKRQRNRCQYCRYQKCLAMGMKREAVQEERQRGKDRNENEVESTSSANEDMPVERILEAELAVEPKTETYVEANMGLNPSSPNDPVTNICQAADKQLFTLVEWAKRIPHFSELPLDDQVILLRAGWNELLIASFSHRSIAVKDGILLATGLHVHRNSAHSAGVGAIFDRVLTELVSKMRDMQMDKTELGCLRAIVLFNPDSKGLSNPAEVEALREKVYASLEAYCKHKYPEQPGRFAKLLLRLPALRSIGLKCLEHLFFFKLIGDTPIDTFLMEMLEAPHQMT
Method in brief: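 Agonist mode; 9-cis retinoic acid positive control. HEK 293T UAS-bla reporter cells, 2% charcoal-stripped FBS, 16 hr compound exposure at 37 C/5% CO2. LiveBLAzer B/G FRET substrate 2 hr RT; ex 405, em 460/530 nm.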

[2] = qHTS assay to identify small molecule agonists of the RXR signaling pathway - cell viability counter screen (AID 1159529); note: series mostly up to about 77 µM; nearly all actives have a fitted effect of over 50% in size
Method in brief: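 Luminescence from CellTiter-Glo (30 min, RT) measured viability in the same wells as the beta-lactamase reporter readout. Cells: GeneBLAzer RXR-alpha HEK 293T, 2% charcoal-stripped FBS. Compound exposure 16 hr, 37 C.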

[3] = qHTS assay to identify small molecule antagonists of the retinoid acid receptor (RAR) signaling pathway - cell viability counter screen (AID 1159551); note: nearly all actives have a fitted effect of over 35% in size
Method in brief: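 Cytotoxicity counter screen in C3RL4 cells: 6 h compound exposure with 1 uM retinol (final), viability from cellular ATP by luminescence.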

[4] = qHTS assay to identify small molecule antagonists of the retinoic acid receptor (RAR) signaling pathway (AID 1159552; note: nearly all actives have a fitted effect of over 50% in size)
Method in brief: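 Luminescence from a RARE luciferase reporter in C3RL4 cells served as read-out. Cells received compounds together with 1 uM final retinol and incubated 6 hr at 37 C before detection reagent was added for 30 min at room temperature.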

[5] = qHTS assay to identify small molecule antagonists of the estrogen related receptor (ERR) signaling pathway from Tox21 library - cell viability counter screen (AID 1224834); note: nearly all actives have a fitted effect of over 30% in size
Method in brief: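 Cytotoxicity of test substances is gauged in the same ERR cells used for the antagonist screen, after 17.5 h of compound treatment at 37 C, by CellTiter-Fluor fluorescence measured after 30 min.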

[6] = qHTS assay to identify small molecule agonists of the constitutive androstane receptor (CAR) signaling pathway - cell viability counter screen (AID 1224836); note: series mostly up to about 92 µM; nearly all actives have a fitted effect of over 45% in size
Method in brief: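 Viability read-out: CellTiter-Fluor fluorescence after 23 h compound exposure at 37 C/5% CO2 in double-stable HepG2-CYP2B6-hCAR cells, with PK11195 present at 0.75 uM final; compounds tested in 15-point titration.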

[7] = qHTS assay to identify small molecule antagonists of the constitutive androstane receptor (CAR) signaling pathway - cell viability counter screen (AID 1224837); note: series mostly up to about 92 µM; nearly all actives have a fitted effect of over 45% in size
Method in brief: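 Multiplexed cytotoxicity read-out for the CAR antagonist screen: double-stable HepG2-CYP2B6-hCAR cells co-treated with 50 nM CITCO (final) and compound over 15 concentrations, incubated 23 hr, then assessed by CellTiter-Fluor fluorescence.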

[8] = molecular target: Nuclear receptor subfamily 1 group I member 3 (Homo sapiens) (UniProt Q14994); assay: qHTS assay to identify small molecule antagonists of the constitutive androstane receptor (CAR) signaling pathway (AID 1224838); note: nearly all actives have a fitted effect of over 40% in size
Nuclear receptor subfamily 1 group I member 3 (Homo sapiens), sequence (Q14994 whole entry, looked up): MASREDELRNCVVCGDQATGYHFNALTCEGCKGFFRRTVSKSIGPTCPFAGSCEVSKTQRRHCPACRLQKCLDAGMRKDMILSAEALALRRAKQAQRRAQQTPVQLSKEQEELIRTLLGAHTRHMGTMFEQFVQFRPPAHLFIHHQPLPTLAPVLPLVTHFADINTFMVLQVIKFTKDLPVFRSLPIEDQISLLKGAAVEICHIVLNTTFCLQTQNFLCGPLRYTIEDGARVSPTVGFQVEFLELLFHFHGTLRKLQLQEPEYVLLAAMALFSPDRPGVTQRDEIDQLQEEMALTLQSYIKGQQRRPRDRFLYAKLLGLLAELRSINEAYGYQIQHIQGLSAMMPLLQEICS
Method in brief: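 Compounds were titrated across 15 concentrations onto HepG2 cells double-stably expressing hCAR and a CYP2B6-2.2kb reporter, together with 50 nM CITCO (final). After 24 h at 37 C, luciferase activity was measured by luminescence.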

[9] = molecular target: Nuclear receptor subfamily 1 group I member 3 (Homo sapiens) (UniProt Q14994); assay: qHTS assay to identify small molecule agonists of the constitutive androstane receptor (CAR) signaling pathway (AID 1224839); note: nearly all actives have a fitted effect of over 15% in size; note: potency is the fitted concentration of half-maximal effect;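 for activation: HepG2 cells stably carrying human CAR and a CYP2B6 luciferase reporter; series mostly up to about 92 µM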
Method in brief: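 Luminescence read-out (ONE-Glo, 30 min, room temperature) from double-stable HepG2-CYP2B6-hCAR cells exposed 24 h to 15-point compound series in presence of 0.75 uM PK11195 final.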

[10] = qHTS assay to identify small molecule antagonists of the estrogen related receptor signaling pathway with the pleiotropic PPARgamma coactivator (PGC) from Tox21 10K library - cell viability counter screen (AID 1224840; active = well fitted cell-killing curve with a large enough effect in the repeat runs, not every such curve was filed as active; note: nearly all actives have a fitted effect of over 40% in size)
Method in brief: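 Step one, plate 2,000 PGC/ERR cells per well; step two, incubate 6 h at 37 C/5% CO2; step three, pin-transfer compounds; step four, incubate 17.5 h; step five, add CellTiter-Fluor and read fluorescence after 30 min.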

[11] = molecular target: Thyrotropin receptor (Homo sapiens) (UniProt P16473); assay: qHTS assay to identify small molecule agonists of the thyroid stimulating hormone receptor (TSHR) signaling pathway (AID 1224843; calls by dose curve; note: nearly all actives have a fitted effect of over 45% in size; note: potency is the fitted concentration of half-maximal effect)
Thyrotropin receptor (Homo sapiens), sequence (P16473 whole entry, looked up): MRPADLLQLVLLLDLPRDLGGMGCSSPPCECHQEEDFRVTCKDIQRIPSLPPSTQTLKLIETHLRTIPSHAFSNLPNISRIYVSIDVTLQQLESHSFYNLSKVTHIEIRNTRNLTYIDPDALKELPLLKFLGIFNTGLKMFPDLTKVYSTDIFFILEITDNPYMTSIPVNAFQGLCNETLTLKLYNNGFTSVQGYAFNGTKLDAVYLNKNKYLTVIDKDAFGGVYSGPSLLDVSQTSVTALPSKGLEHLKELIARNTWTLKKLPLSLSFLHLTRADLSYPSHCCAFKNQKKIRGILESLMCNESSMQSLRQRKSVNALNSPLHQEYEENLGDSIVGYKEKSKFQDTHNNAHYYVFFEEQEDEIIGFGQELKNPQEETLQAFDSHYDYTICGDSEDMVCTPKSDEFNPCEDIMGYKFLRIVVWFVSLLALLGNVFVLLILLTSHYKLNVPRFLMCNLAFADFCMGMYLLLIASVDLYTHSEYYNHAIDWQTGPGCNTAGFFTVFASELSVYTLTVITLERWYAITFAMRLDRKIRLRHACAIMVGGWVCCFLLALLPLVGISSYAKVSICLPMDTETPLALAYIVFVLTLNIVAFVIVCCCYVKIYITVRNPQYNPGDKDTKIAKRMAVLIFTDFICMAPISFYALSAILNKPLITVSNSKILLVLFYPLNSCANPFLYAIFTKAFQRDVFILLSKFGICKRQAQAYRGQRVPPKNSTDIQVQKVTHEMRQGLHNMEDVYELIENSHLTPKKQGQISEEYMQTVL
Method in brief: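 Screening of the Tox21 10K collection used HEK293 cells engineered with TSHR at 800 cells per well. After a 30-min room-temperature compound exposure, HTRF cAMP reagents were added and fluorescence recorded 1 h later.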

[12] = qHTS assay to identify small molecule agonists of the hypoxia (HIF-1) signaling pathway - cell viability counter screen (AID 1224844; calls by dose curve; note: nearly all actives have a fitted effect of over 50% in size)
Method in brief: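 Tox21 10K compounds were added to HRE-bla ME-180 cells (0.5% dialyzed FBS) and incubated 17 hrs at 37C; ATP-based CellTiter-Glo luminescence then reported cell viability in the same wells.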

[13] = qHTS assay to identify small molecule agonists of H2AX (AID 1224845; active = well fitted activation curve with a large enough effect in the signal ratio in the repeat runs, not every such curve was filed as active; the % refers to the signal ratio)
Method in brief: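 Phospho-H2AX Ser139 measured by HTRF (ex 320 nm; em 665 and 620 nm) after 24 hr antibody incubation. Compounds, 15 concentrations, 0.76% DMSO, were applied to CHO-K1 cells for 3hr at 37C before lysis.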

[14] = molecular target: Luciferin 4-monooxygenase (Photinus pyralis) (UniProt P08659); assay: qHTS assay to identify small molecule inhibitors of firefly luciferase (AID 1224835); note: series mostly up to about 120 µM; nearly all actives have a fitted effect of over 25% in size
Luciferin 4-monooxygenase (Photinus pyralis), sequence (P08659 whole entry, looked up): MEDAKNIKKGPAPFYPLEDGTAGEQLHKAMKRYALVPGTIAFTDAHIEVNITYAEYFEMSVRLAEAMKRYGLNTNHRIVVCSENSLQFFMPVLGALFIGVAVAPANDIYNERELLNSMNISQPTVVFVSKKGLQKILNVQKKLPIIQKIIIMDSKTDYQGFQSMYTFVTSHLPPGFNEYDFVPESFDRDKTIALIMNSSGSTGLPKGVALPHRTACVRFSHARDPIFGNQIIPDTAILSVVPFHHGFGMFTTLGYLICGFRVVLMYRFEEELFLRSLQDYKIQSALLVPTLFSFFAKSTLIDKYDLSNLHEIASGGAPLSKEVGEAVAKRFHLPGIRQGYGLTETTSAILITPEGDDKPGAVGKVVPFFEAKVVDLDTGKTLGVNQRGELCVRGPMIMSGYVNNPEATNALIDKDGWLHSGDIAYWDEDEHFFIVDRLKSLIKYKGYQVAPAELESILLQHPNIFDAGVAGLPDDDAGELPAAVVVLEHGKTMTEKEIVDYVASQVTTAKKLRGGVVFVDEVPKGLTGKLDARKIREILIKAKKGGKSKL
Method in brief: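 Inhibition of purified Photinus luciferase is measured by luminescence. Substrate levels (D-luciferin, ATP) sit at their KM values. Each compound is tested in a concentration series.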

[15] = qHTS assay to identify small molecule antagonists of the estrogen related receptor signaling pathway with the pleiotropic PPARgamma coactivator (PGC) from Tox21 10K library (AID 1224841; call rule not given here; note: series mostly up to about 92 µM; actives are mostly falling curves and most rising ones were filed inactive; nearly all actives have a fitted effect of over 50% in size)
Method in brief: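 Antagonism in this quantitative HTS is taken from loss of luciferase signal in PGC/ERR cells. Cells (2,000/well) are treated with compounds in DMSO after a 6 h settling period and read by One-Glo luminescence after 18 h.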

[16] = qHTS assay to identify small molecule agonists of the estrogen related receptor signaling pathway with the pleiotropic PPARgamma coactivator (PGC) from Tox21 10K library (AID 1224842); note: nearly all actives have a fitted effect of over 15% in size
Method in brief: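 Luminescence from One-Glo (30 min, room temperature) measured after PGC/ERR cells had 18 h at 37 C with pinned compound (23 nL in DMSO). Cells had been seeded at 2,000 per well and pre-incubated 6 h.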

[17] = qHTS assay to identify small molecule agonists of the retinoic acid receptor (RAR) signaling pathway (AID 1159553)
Method in brief: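 Agonist activity was scored in C3RL4 cells bearing a retinoic acid response element luciferase construct. Cells were treated with compounds for 6 hr at 37 C, and luciferase signal was measured as luminescence.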

SMILES	Potency [1]	outcome [2]	outcome [3]	outcome [4]	Potency [5]	Potency [6]	Potency [7]	outcome [8]	Potency [9]	outcome [10]	Potency [11]	outcome [12]	outcome [13]	Potency [14]	Potency [15]	outcome [16]	Potency [17]
O=C(/N=N/C(=O)OCc1ccccc1)OCc1ccccc1	inactive	inactive	inactive	inactive	inactive	inactive	inactive	inactive	54.5 µM (active)	inactive	24.3 µM (active)	inactive	inactive	–	–	–	–
CCCCCOC(=O)CCC	inactive	inactive	inactive	inactive	inactive	inactive	inactive	inactive	inactive	inactive	inactive	inactive	inactive	inactive	inactive	inactive	–
CC(C)(C)c1cc(CCC(=O)NN)cc(C(C)(C)C)c1O	inactive	inactive	inactive	inactive	inactive	inactive	inactive	inactive	30.6 µM (active)	inactive	–	inactive	inactive	inactive	inactive	inactive	–
Cc1ccc2ccc(Cl)cc2n1	inactive	inactive	inactive	inactive	inactive	inactive	inactive	–	inactive	inactive	–	inactive	inactive	–	–	–	inactive
O=C1c2ccccc2C(=O)C1c1ccccc1	inactive	inactive	inactive	inactive	inactive	inactive	inactive	inactive	inactive	inactive	–	inactive	inactive	–	–	–	–
O=C(O)c1ccc(Cl)cc1Cl	inactive	inactive	inactive	inactive	inactive	inactive	inactive	–	–	inactive	inactive	–	inactive	inactive	–	–	–
CCCCNc1ccc(C(=O)OCCN(C)C)cc1	inactive	inactive	inactive	inactive	inactive	inactive	inactive	inactive	–	–	inactive	–	inactive	inactive	–	–	–
OC[C@H](Cc1cccc(O)c1)[C@H](CO)Cc1cccc(O)c1	inactive	inactive	inactive	inactive	inactive	inactive	inactive	inactive	inactive	inactive	–	inactive	inactive	–	inactive	inactive	–
CCCCCCCCCC(C)=O	inactive	inactive	inactive	inactive	inactive	inactive	inactive	inactive	inactive	inactive	inactive	–	inactive	inactive	–	–	–
